HPGD inh: inhibitors of human 15-hydroxyprostaglandin dehydrogenase (HPGD). 150,000 tested, 4.3% active. P15428. Potency, µM, inactives show at the top dose activity change, negative = inhibition, actives largely listed as inhibitors. purified HPGD, NADH fluorescence kinetic, PGE2 substrate. AID 894; also: potency is read from the fitted curve at half-maximal effect
Target sequence (P15428 whole entry, looked up): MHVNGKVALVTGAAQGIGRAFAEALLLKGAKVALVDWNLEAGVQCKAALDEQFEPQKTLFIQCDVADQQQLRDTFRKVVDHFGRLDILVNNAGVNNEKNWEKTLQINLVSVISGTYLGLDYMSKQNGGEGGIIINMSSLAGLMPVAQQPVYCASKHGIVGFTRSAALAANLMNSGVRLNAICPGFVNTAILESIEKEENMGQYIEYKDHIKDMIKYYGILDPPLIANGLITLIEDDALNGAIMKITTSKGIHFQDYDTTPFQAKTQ
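20 nM HPGD preincubated 15 min at room temperature with compound in 50 mM Tris-HCl pH 8, 0.01% Tween 20. Started with 1 mM NAD+ and 30 uM prostaglandin E2; NADH fluorescence (360/450 nm) read 5 times over 30-s intervals, last minus first.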
PNC assembly inh: inhibitors of perinucleolar compartment assembly. PC3M PTB-GFP, PNC prevalence imaging, 16 h; hits give low values. activity change (PNC), negative = inhibition, % at 10 µM. 140,000 tested, 3.1% active. AID 2417;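 active = readout at or below -70, meaning at least 70% loss of cells showing the perinucleolar compartment, a nuclear body marking cancer cells; inconclusive = readout between -30 and a set limit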;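 also: plate controls were DMSO wells for no effect and camptothecin positive control wells for full effect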
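Read-out is percentage of cells bearing a perinucleolar compartment, from automated 20x imaging of fixed, Hoechst-stained PC3M PTB-GFP cells. Cells were seeded 4 h, then exposed 16 h to compound (23 nl of library stock) in duplicate plates.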
IMPase inh: IMPase inhibition in cells; P97697; CHO-M1 cells, IP1 accumulation, HTRF TR-FRET ratio; inhibition (IP1 accumulation), % at 46.1 µM; 120,000 tested, under 10 active; AID 901; active = well fitted curve in the direction sought with a large enough effect in the signal ratio, not every such curve was filed as active; inconclusive = small, poorly fitted or top-dose-only effect, or a change in a side signal; inactive = no such curve, though single readings can be large or run the other way; the % refers to the signal ratio;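 also: cells stimulated with carbachol in lithium chloride buffer; plate controls were DMSO basal wells for no effect and reference inhibitor wells for full effect; higher means more IMPase inhibition seen as more IP1 and lower FRET ratio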
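Cellular IMPase inhibition is scored as a rise in cytosolic IP1, detected by competitive TR-FRET between d2-labelled IP1 and a europium anti-IP1 antibody. M1-expressing CHO cells were stimulated with carbachol for 30 min at 37C, with lithium (50 mM LiCl) present in the buffer.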
IMPase Li cell: cell-permeable IMPase inhibitors with lithium potentiation; Potency, µM (top dose mostly 59.4 µM), for the others: at the highest dose activity, negative = IMPase inhibition, actives largely listed as inhibitors; AID 1457; CHO-M1 cells, IP1 TR-FRET (IP-One), carbachol + lithium; 210,000 tested, 0.35% active; active = well fitted inhibition curve with a large enough effect; inconclusive = small, poorly fitted or top-dose-only effect; inactive = no such curve, though single readings can be large or run the other way;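 also: IP1 builds up when IMPase is blocked and the TR-FRET signal falls; potency is read from the fitted curve at half-maximal effect; plate controls were basal vehicle for no effect and high inhibitor control for full effect; nearly all actives have a fitted effect of over 50% in size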
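Concentration–response in CHO-M1 cells, lithium-potentiated; 30 min at 37C. IP1 detected by competitive TR-FRET after 10 min lysis at RT. Hill-fitted AC50.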
ALDH1A1 inh: blocks purified human ALDH1A1 activity; 220,000 tested, 7.3% active; Purified ALDH1A1, NADH fluorescence, propionaldehyde substrate; Potency, µM (highest dose often 75.3 µM), inactives show at the highest dose activity, negative = inhibition, actives largely listed as inhibitors; P00352;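 also: potency is read from the fitted curve at half-maximal effect; plate controls were no enzyme wells and a reference inhibitor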
Target sequence (P00352 whole entry, looked up): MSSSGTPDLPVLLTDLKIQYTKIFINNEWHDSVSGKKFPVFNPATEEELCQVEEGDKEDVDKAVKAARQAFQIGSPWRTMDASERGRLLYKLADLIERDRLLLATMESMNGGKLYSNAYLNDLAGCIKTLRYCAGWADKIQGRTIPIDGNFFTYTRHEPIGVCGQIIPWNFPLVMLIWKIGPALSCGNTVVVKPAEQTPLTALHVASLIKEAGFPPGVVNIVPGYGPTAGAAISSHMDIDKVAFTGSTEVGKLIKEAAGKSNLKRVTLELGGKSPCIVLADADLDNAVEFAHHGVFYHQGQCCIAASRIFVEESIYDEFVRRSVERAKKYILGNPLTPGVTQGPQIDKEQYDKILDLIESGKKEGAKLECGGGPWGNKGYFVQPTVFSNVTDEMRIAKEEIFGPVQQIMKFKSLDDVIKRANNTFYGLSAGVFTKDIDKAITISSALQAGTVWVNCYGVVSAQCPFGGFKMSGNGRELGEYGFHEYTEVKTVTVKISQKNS
The depositor's hits bear a star; ? = inconclusive; . = not tested or not shown; [ ] = remark or other dose. Shown are actives, neighbours in structure and some others; about 11% of the full set was active somewhere. Unless noted, calls follow the shape of the dose curve; as a rule, active = well fitted inhibition curve with a large enough effect (not every such curve was filed as active); inconclusive = small, poorly fitted or top-dose-only effect, or another doubt; inactive = no such curve, though single readings can be large or run the other way. Unless noted, % is scaled to controls: 0 for no effect and ±100 for the full control effect.

SMILES	HPGD inh	PNC assembly inh	IMPase inh	IMPase Li cell	ALDH1A1 inh
CCOc1cccc(C(=O)Nc2nnc(-c3ccco3)s2)c1	?	-25.1	-7.8	-14.6%[38.3 µM]	?
O=S(=O)(NCCNC/C=C\c1ccc(Br)cc1)c1cccc2cnccc12	.	.	7.6	.	.
CN(C)S(=O)(=O)c1cccc(NC(=O)COC(=O)c2cccn2C)c1	.	.	.	7.2%	-77.0%
COc1ccccc1N1CCN(C(=O)c2ccc(N3CCCC3=O)cc2)CC1	-8.3%	-18.7	?	17.1%	-6.8%
O=C(Nc1cc(S(=O)(=O)N2CCOCC2)ccc1O)c1ccc2c(c1)S(=O)(=O)c1ccccc1C2=O	.	.	.	14.1%	1.12µM*
CCOC(=O)C1=C(C)OC(N)=C(C#N)C1c1cccc(C)c1 (configuration not stated)	.	.	.	1.1%	?
O=C(O)c1ccccc1Cl	-9.9%	.	.	-3.1%	?
O=C1C[C@@H](O)[C@@H](O)[C@@H]2[C@H]3C(=O)N(c4ccc(F)cc4F)C(=O)[C@@H]3CC[C@@H]12	.	.	.	.	4.5%[13.5 µM]
CN1CCCC2(CCN(C(=O)c3cc(C(F)(F)F)cc(C(F)(F)F)c3)CC2)C1	-9.2%	.	.	10.1%	11.1%
OCC1O[C@@H](OC2C(O)C(CO)O[C@@]2(CO)O[C@@H]2OC(CO)C(O)C(O)C2O)C(O)C(O)C1O (some centres not stated)	-6.4%	.	.	2.7%	0.9%
C[C@@H](C(=O)NCC1CC1)[C@@H]1C[C@@]1(C)[C@@H](NC(=O)OCc1ccccc1)c1ccccc1	-24.9%	-2.6	.	8.2%	-8.7%
COC(=O)c1c(NC(=O)CSc2nnc3ccccn23)sc2c1CCC2	-15.8%	6.2	.	7.3%	-5.8%
O=C1/C(=C/c2ccccc2)Oc2ccccc21	.	.	.	.	-3.3%[13.5 µM]
O=C(CCN1CCCCCC1)c1ccccc1	-8.4%	?	2.3	6.6%	6.31µM*
O=C(Nc1ccc2c(c1)CCC2)C1CCN(c2c3c(nc4ncnn24)CCC3)CC1	?	19.4	0.4	-5.4%[38.3 µM]	15.8µM*
NC1=NC(=O)CC(C(=O)NCCc2ccccc2)S1 (configuration not stated)	5.8%	-3.1	1.5	-4.7%[38.3 µM]	12.6µM*
N/C(Cc1ccc(Cl)cc1Cl)=N\OC(=O)c1cccs1	-16.1%	?	5.3[1.84 µM]	43.2%[38.3 µM]	-4.9%
Cc1nn(CCC#N)c(N)c1C1(O)C(=O)Nc2c(Cl)cc(Cl)cc21 (configuration not stated)	.	.	.	.	3.98µM*
COC(=O)C(/C=N/OCc1ccc([N+](=O)[O-])cc1)NC(=O)c1cccc(Cl)c1 (configuration not stated)	-3.1%	-98.4*	-2.7	28.5%[38.3 µM]	1.41µM*
CN(C)c1ncnc2ccc(-c3ccc4c(c3)OCO4)cc12	.	.	.	-13.5%	?
Cc1cccc(-c2nnc3n2N=C(c2ccccc2Br)CS3)c1	2.51µM*	-1.5	1.9	43.3%[38.3 µM]	?
CC1N(C)c2cc(NC(=O)c3cccs3)c(P(=O)(Nc3ccc([N+](=O)[O-])cc3)N3CCOCC3)cc2C1(C)C (configuration not stated)	.	.	.	2.4%	-2.2%
CC(C)N1CCN(Cc2ccc3c(c2)Cc2ccccc2-3)CC1CCO (configuration not stated)	.	.	.	17.4%	1.2%
COc1cc(C(=O)/C=C/Nc2ccc(NC(C)=O)cc2)cc(OC)c1OC	28.2µM*	-95.2*	.	-8.0%	-1.8%
CC(C)(C)c1ccc(C(=O)N/C(=C\c2cccs2)C(=O)NCc2ccco2)cc1	.	-24.0	-2.5	.	3.16µM*
SMILES	HPGD inh	PNC assembly inh	IMPase inh	IMPase Li cell	ALDH1A1 inh
CCCCC/C=C\C\C=C/C=C/C=C/[C@@H](SCC(N)C(=O)NCC(=O)O)[C@@H](O)CCCC(=O)O (some centres not stated)	-3.5%	.	.	7.6%	11.6%
Cc1nnc2n1NC(c1ccc(Cl)cc1)C(C(=O)N1CCC(C)CC1)S2 (configuration not stated)	-2.4%	-111.6*	1.3	-0.6%[38.3 µM]	12.1%
NC(=O)C1CCN(C(=O)c2cc3n(n2)C(C(F)(F)F)CC(c2ccco2)N3)CC1 (configuration not stated)	-11.3%	-3.9	8.8	29.6%[38.3 µM]	11.9µM*
O=[N+]([O-])c1ccc(C=Nc2ccc(Cl)c([N+](=O)[O-])c2)s1	.	.	.	14.2%	14.1µM*
CC1Cc2ccccc2N1C(=O)CN1C(=O)C(=O)N(Cc2ccccc2)C1=O (configuration not stated)	-21.1%	5.4	3.2	25.9%[38.3 µM]	31.6µM*
O=S(=O)(Nc1ccc(N2CCCCC2)cc1)c1cccs1	25.1µM*	40.9	?	7.4%[38.3 µM]	-2.0%
O=C(CSc1nc2ccccc2o1)Nc1ccc(N2CCOCC2)c(Cl)c1	-16.8%	31.6	7.3	16.4%[38.3 µM]	?
O=c1[nH]c2cc3c(cc2cc1C(c1nnnn1C1CCCC1)N1CCCc2ccccc21)OCCO3 (configuration not stated)	-15.2%	37.7	-1.0	3.5%[38.3 µM]	-2.2%
COc1ccc(OC)c(C(=O)CSc2nnc(Cc3cccs3)n2C)c1	-20.9%	?	9.3	29.9%[38.3 µM]	22.4µM*
C#C[C@@]1(O)CC[C@@H]2[C@@H]3CCC4=CC(=O)CC[C@@H]4[C@H]3CC[C@]21C	-6.7%	.	2.4[20.6 µM]	1.3%	-6.8%[20.9 µM]
CCCCCCC(=O)N(O)C1CC(=O)N(Cc2ccccc2)C1=O (configuration not stated)	17.8µM*	?	-12.3[1.84 µM]	11.1%[38.3 µM]	3.55µM*
CC(C)(C)c1[nH]nc2c1C(c1cccnc1)C(C#N)=C(N)O2 (configuration not stated)	-2.3%	?	-8.8	.	?
COc1ccc2[nH]c(C)c(CCN(Cc3cccs3)C(=S)Nc3ccc(F)cc3)c2c1	-16.7%	-27.0	6.2	43.1%[38.3 µM]	17.8µM*
CCOC(=O)N1CCN(C(=O)c2ccccc2CCc2ccccc2)CC1	-6.1%	?	7.5	15.3%[38.3 µM]	6.31µM*
COc1ccc(C=O)cc1OS(=O)(=O)c1ccccc1[N+](=O)[O-]	20µM*	?	.	-5.2%	-6.7%
CC(C)CN1C(=O)c2ccc(NC(=O)Cc3ccccc3)cc2C1=O	.	.	.	-9.3%	?
Cc1cccc(OCCN2C(=O)c3ccccc3C2=O)c1	.	.	.	14.4%	8.7%
O=C1Nc2ccccc2C1=Nc1cccc2ncccc12	-8.3%	.	.	-4.7%	4.3%[13.5 µM]
CC(C)c1cc(-c2n[nH]c(=S)n2Cc2ccccc2)cs1	?	70.9	-7.3	-7.2%[38.3 µM]	2µM*
CC12CC[C@@](C(=O)O)(C(=O)C1=O)C2(C)C	-0.2%	.	.	7.3%	-0.2%
O=C(O)c1ccc(NS(=O)(=O)c2cccc3ccccc23)cc1	2.5%	.	.	.	-4.4%
O=S(=O)(Cc1nc2ccccc2s1)c1ccccc1	-6.5%	?	-10.2	7.9%[38.3 µM]	-6.0%
COc1ccc(NC(=O)C(=O)N/N=C/c2cc(C)n(-c3cccc(Cl)c3Cl)c2C)c(OC)c1	?	-26.2	3.8	14.4%[38.3 µM]	31.6µM*
CNC(=S)Nc1cc(C(F)(F)F)ccc1Cl	-7.4%	-86.3*	.	3.0%	4.0%
NC(=O)C1CC(=O)N(c2ccc(OCc3ccccc3Cl)cc2)C1 (configuration not stated)	.	.	.	-2.2%	5.4%
COc1cccc(CNCc2ccc(SC)cc2)c1OC	-5.7%	25.7	6.4	15.2%[38.3 µM]	1.8%
COc1ccc(CN2CCN(C(=O)c3cc(OC)c(OC)c(OC)c3)CC2)cc1OC	-3.4%	-100.0*	1.3	1.1%	-11.9%
COc1ccc(C(=O)c2cc3c(cc2[N+](=O)[O-])OCCO3)cc1	.	.	.	20.5%	?
CCOC(=O)CNC(=O)C1c2ccccc2C(=O)N(c2ccc(OC)cc2)C1c1ccc(OC)cc1 (configuration not stated)	-15.4%	-28.1	0.4	40.9%[38.3 µM]	28.2µM*
COc1ccc(C2C(C(=O)N3CCOCC3)c3ccccc3C(=O)N2c2ccc(OC)cc2)cc1 (configuration not stated)	-10.1%	41.5	4.2	3.8%[38.3 µM]	14.1µM*

Compound activity from PubChem BioAssay.
